Results as given in ChEMBL document CHEMBL3988442, “University of Dundee, Small-Polar-MMV Screening Library” (2021).
Out of some 48,000 compounds screened, about 13,000 (27%) showed an effect of 50% or more. Some of the results follow.

What follows are compounds tested on Wolbachia pipientis (assay: Anti-Wolbachia Cell-Based Screen). Conditions: 5 µM.
Format: functional
Parameters: scale not given: in the data most compounds retested in dose-response had high values

**Q.** Which “Percent Effect” value does the source give for Cc1cc(S(=O)(=O)N2CCC(S(C)(=O)=O)CC2)ccc1F here?
**A.** -10.45%

**Q.** With COc1ccc(F)c(-c2nccn2CCN2CCCC2)c1 as the compound, how does the “Percent Effect” value read?
**A.** -4.269%

**Q.** With CS(=O)(=O)CCCOc1cccc(-n2cccn2)c1 as the compound, how does the “Percent Effect” value read?
**A.** -22.07%

**Q.** Which “Percent Effect” value does the source give for COc1ccc(F)cc1C(=O)N(C)Cc1cc(C)on1 here?
**A.** 2.319%

**Q.** For COc1cccc(C2CC(=O)Nc3c2c(=O)n(C)c2ncnn32)c1 (stereo not given), which “Percent Effect” value is on record?
**A.** 109.5%

**Q.** Which “Percent Effect” value does the source give for CS(=O)(=O)NC[C@]12COC[C@H]1CN(CC1CCC1)C2.O=C(O)C(F)(F)F here?
**A.** 92.98%

**Q.** Which “Percent Effect” value does the source give for Cc1occc1C(=O)N1CCC2(CCN(Cc3nccs3)C2)CC1.O=C(O)C(F)(F)F here?
**A.** -10.35%

**Q.** With Cc1cc2c(o1)CC(C)(C)CC2NC(=O)CNC(=O)C1CC1 (stereo not given) as the compound, how does the “Percent Effect” value read?
**A.** 15.35%

**Q.** Which “Percent Effect” value does the source give for CS(=O)(=O)N1C[C@H]2CN(CC3CC3)C(=O)[C@H]2C1 here?
**A.** 101.9%

**Q.** How did the “Percent Effect” value turn out when COCc1ncn2c1CN(C(=O)C1CC=CC1)CC2 was run?
**A.** -12.78%

**Q.** For COCCC(=O)N1CCc2cc(Cl)cc(Cl)c2C1, which “Percent Effect” value is on record?
**A.** -13.08%

**Q.** O=C(O)C(F)(F)F.O=C([C@H]1CCCO1)N1CCN(CCn2cccn2)c2ncccc2C1 was tested. Which “Percent Effect” value did it give?
**A.** 108.8%

**Q.** CSc1ccc(NCC(=O)NC(=O)NCC(F)(F)F)cc1F was tested. Which “Percent Effect” value did it give?
**A.** 2.815%

**Q.** For CS(=O)(=O)N1C[C@H]2N(c3ncccn3)CCC[C@@]2(C(=O)NCC2CC2)C1, which “Percent Effect” value is on record?
**A.** 106.2%

**Q.** How did the “Percent Effect” value turn out when COC(=O)c1cccc(S(=O)(=O)NC(=O)c2ccccc2F)c1 was run?
**A.** 8.807%

**Q.** For COCCN1C(=O)CO[C@H]2CN(Cc3c[nH]nc3-c3ccccc3)C[C@@H]21, which “Percent Effect” value is on record?
**A.** -12.21%

**Q.** How did the “Percent Effect” value turn out when CN(C)C(=O)N1CCC2(CC1)NC(=O)c1ccccc12.Cl was run?
**A.** -7.31%

**Q.** With N#Cc1ccnc(N2CCN(CC(O)c3c(F)cccc3F)CC2)c1 (stereo not given) as the compound, how does the “Percent Effect” value read?
**A.** -15.75%

**Q.** How did the “Percent Effect” value turn out when Cc1nc(-c2cccc(N3CCC(N4CCCC(C#N)C4)CC3)c2)cs1 (stereo not given) was run?
**A.** 9.753%

**Q.** How did the “Percent Effect” value turn out when CC1(C)CCC(CC(=O)O)c2ccccc21 (stereo not given) was run?
**A.** 8.259%

**Q.** Which “Percent Effect” value does the source give for O=C(COC[C@]12COC[C@H]1CN(C1CCC1)C2)N1CCCC1.O=C(O)C(F)(F)F here?
**A.** 91.79%

**Q.** How did the “Percent Effect” value turn out when Cc1ccc(NC(=O)N2C[C@H]3CC[C@@H]2CN(Cc2cscn2)C3)cc1 was run?
**A.** 4.002%

**Q.** Which “Percent Effect” value does the source give for CC(C)N1CCC(C(=O)N2CCc3c(nc(CC4CC4)[nH]c3=O)C2)CC1 here?
**A.** -3.187%

**Q.** Which “Percent Effect” value does the source give for CCCN(CC(=O)OC)S(=O)(=O)c1cnc2c(c1)c(C)nn2C here?
**A.** 9.963%

**Q.** Which “Percent Effect” value does the source give for CCC(=O)N1CCC(Oc2ccc(C(=O)NCCN(C)C)cc2Cl)CC1 here?
**A.** 19.63%

**Q.** For CCN1CCCC1CN(CCN(C)C)S(=O)(=O)c1ccc(C#N)cc1 (stereo not given), which “Percent Effect” value is on record?
**A.** 2.143%

**Q.** With CCn1nc(CC(C)C)cc1C(=O)N1CCCC(C#N)C1 (stereo not given) as the compound, how does the “Percent Effect” value read?
**A.** -3.007%

**Q.** For OC(CN(Cc1ccccc1)Cc1ccncc1)c1ccco1 (stereo not given), which “Percent Effect” value is on record?
**A.** 6.092%

**Q.** With Cc1nnc(N2CCC(CCN(C)C)CC2)c(C#N)c1C as the compound, how does the “Percent Effect” value read?
**A.** 18.81%

**Q.** CSCC(C)(O)CNC(=O)c1ccc(Br)cc1C (stereo not given) was tested. Which “Percent Effect” value did it give?
**A.** 6.824%

**Q.** With FC(F)(F)c1c[nH]c(C2CCN(c3ncccn3)CC2)n1 as the compound, how does the “Percent Effect” value read?
**A.** -5.698%

**Q.** With Cc1cc(CN(C)C(=O)c2ccnc(N(C)C)c2)no1 as the compound, how does the “Percent Effect” value read?
**A.** -7.552%

**Q.** With Cc1ccc(CN2CC[C@@H]3O[C@@H](C(=O)N4CCN(C)CC4)C[C@@H]32)cc1.O=C(O)C(F)(F)F.O=C(O)C(F)(F)F as the compound, how does the “Percent Effect” value read?
**A.** 117.4%

**Q.** c1ccc(Cn2ccnc2CNC2CCCOc3ccccc32)cc1 (stereo not given) was tested. Which “Percent Effect” value did it give?
**A.** -11.7%

**Q.** How did the “Percent Effect” value turn out when O=C(c1ccc(C2CCCO2)s1)N1CCN(c2ccccc2F)CC1 (stereo not given) was run?
**A.** 2.107%

**Q.** Which “Percent Effect” value does the source give for CN1CCCN(C(=O)c2cc(-c3cc[nH]n3)n3ccccc23)CC1.O=C(O)C(F)(F)F.O=C(O)C(F)(F)F here?
**A.** 9.313%

**Q.** For CS(=O)(=O)N1Cc2ccccc2CC2(CCN(Cc3ccccc3)C2)C1 (stereo not given), which “Percent Effect” value is on record?
**A.** 126.9%

**Q.** How did the “Percent Effect” value turn out when COc1cc2c(cc1OC)C(=O)C(Sc1nnnn1C)C2 (stereo not given) was run?
**A.** 95.35%

**Q.** COc1c(-c2ccc(O)cc2)oc2cc(O)cc(O)c2c1=O [ISOKAEMPFERIDE] was tested. Which “Percent Effect” value did it give?
**A.** 3.468%

**Q.** Which “Percent Effect” value does the source give for O=C1CC(NCc2cccc(O)c2)CN1CCc1cccc(Cl)c1 (stereo not given) here?
**A.** 126.2%

**Q.** COCC(NC(=O)c1ccc[nH]1)c1cccc(C(F)(F)F)c1 (stereo not given) was tested. Which “Percent Effect” value did it give?
**A.** -9.811%

**Q.** How did the “Percent Effect” value turn out when CCN1CCOCC12CCN(c1ccc(C#N)cc1)CC2.O=C(O)C(F)(F)F was run?
**A.** -6.455%

**Q.** With CN(C)Cc1ccnc(C2CCCN2Cc2cc3ccccc3s2)n1 (stereo not given) as the compound, how does the “Percent Effect” value read?
**A.** 97.93%

**Q.** How did the “Percent Effect” value turn out when Cc1nc2c(c(C)c1CC(=O)NCc1ccco1)c(=O)[nH]n2C was run?
**A.** 144%

**Q.** Which “Percent Effect” value does the source give for CCN(Cc1ccncc1)C1CCCN(Cc2ccc(F)cc2Cl)C1 (stereo not given) here?
**A.** -7.648%

**Q.** With CC(C)NC(=O)N1CCN(C(=O)N(C)C)CC2(CC(=O)N(C)C2)C1 (stereo not given) as the compound, how does the “Percent Effect” value read?
**A.** 11.38%

**Q.** How did the “Percent Effect” value turn out when CSCCC(C)NC(=O)N(C)Cc1cc(Cl)cn1C (stereo not given) was run?
**A.** -13.17%

**Q.** With CS(=O)(=O)CCN1CCC2(CCCN(C3CCOCC3)C2=O)C1 (stereo not given) as the compound, how does the “Percent Effect” value read?
**A.** -2.931%

**Q.** With O=C(O)c1ccccc1-c1ccc(CN2CCOCC2)cn1 as the compound, how does the “Percent Effect” value read?
**A.** 106.2%

**Q.** For CN(C)CCOCC1CN(C(=O)c2ccccn2)Cc2ccnn2C1 (stereo not given), which “Percent Effect” value is on record?
**A.** -6.376%

**Q.** How did the “Percent Effect” value turn out when CC(=O)c1cccc(OCCCC(=O)NC(C#N)CC(C)C)c1 (stereo not given) was run?
**A.** -6.212%

**Q.** CCCNC(=O)C1CCN(Cc2csc(C(C)(C)C)n2)CC1 was tested. Which “Percent Effect” value did it give?
**A.** -3.863%

**Q.** How did the “Percent Effect” value turn out when CC(NC(=O)OC(C)(C)C)c1nnc(S(=O)(=O)Cc2ccccc2Cl)o1 (stereo not given) was run?
**A.** 135.1%

**Q.** With COc1cccc(S(=O)(=O)N2C[C@@H](N(C)C)[C@H](C(C)C)C2)c1 as the compound, how does the “Percent Effect” value read?
**A.** -6.322%

**Q.** CCc1noc(CS(=O)(=O)Cc2ccccc2Cl)n1 was tested. Which “Percent Effect” value did it give?
**A.** -7.562%

**Q.** How did the “Percent Effect” value turn out when CC(=O)N1N=C(c2ccccc2)OC1C(=O)NCCc1ccc(C)cc1 (stereo not given) was run?
**A.** 114.7%

**Q.** How did the “Percent Effect” value turn out when O=C(Cc1ccc(F)cc1)NCC(O)(c1cccs1)C1CC1 (stereo not given) was run?
**A.** -8.989%

**Q.** How did the “Percent Effect” value turn out when CC(C)CN1CCC(C(=O)Nc2cc(C(F)(F)F)c[nH]c2=O)CC1 was run?
**A.** -2.2%

**Q.** With CN(C)c1cccc(C(=O)N2C[C@H]3CC[C@@H]2CN(C(=O)C2CCC2)C3)c1 as the compound, how does the “Percent Effect” value read?
**A.** -25.57%

**Q.** CC(C)c1csc(C2CCCN(C(=O)c3ncccn3)C2)n1 (stereo not given) was tested. Which “Percent Effect” value did it give?
**A.** 1.009%
